The source of these data is PubChem BioAssay (NCATS).

For assay [1], the target named is Calcium and integrin-binding protein 1 (Homo sapiens) (UniProt Q99828). The assay can be described thus: Primary qHTS for Identification of Calcium Integrin Binding Protein 1 (CIB1) Competitor (AID 1508620).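 Further: GST tagged CIB1 binding a fluorescein labelled alphaIIb integrin peptide tracer; top concentration of the series differs between compounds; on the % scale 0 is the no-effect control and ±100 the full control effect.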 In short, it runs like this:
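CIB1-GST (1 uM final) and compound incubated 15 min at room temperature before adding FITC-alphaIIb peptide tracer (100 nM final). Competition for binding read by fluorescence polarization (ex 480, em 540) after another 15 min at room temperature.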

Assay [2] is described as follows: Primary qHTS for inhibitors of nuclear receptor binding SET domain protein 2 (NSD2) in an isogenic RCH-ACV NSD2 p.E1099K mutant (9B) (AID 1645876). Further: on the % scale 0 is the no-effect control and ±100 the full control effect; nearly all actives have a fitted effect of over 70% in size. In general terms: Quantitative high-throughput screening tests each substance at several concentrations.
A short description of assay [3]: Primary qHTS for inhibitors of nuclear receptor binding SET domain protein 2 (NSD2) in an RCH-ACV wild type WT cells (2C) (AID 1645877). Further: on the % scale 0 is the no-effect control and ±100 the full control effect; nearly all actives have a fitted effect of over 70% in size.
Assay [4] has as its target Catechol O-methyltransferase (Homo sapiens) (UniProt P21964). The assay can be described thus: Confirmatory Screen for Target Class Profiling of Small Molecule Inhibitors of Methyltransferases (AID 1745852). On activity change, negative = inhibition: on the % scale 0 is the no-effect control and ±100 the full control effect. Conditions: MTase-Glo luminescence, SAH detection, recombinant enzyme; measured here: COMT max response; stronger effect = lower value.
In assay [5] the target is Guanidinoacetate N-methyltransferase (Homo sapiens) (UniProt Q14353). The assay is described as above. The settings on record: MTase-Glo luminescence, SAH detection, recombinant enzyme; activity change, negative = inhibition: at 57.3 µM (top of the series) unless noted.
In assay [6] the target is Nicotinamide N-methyltransferase (Homo sapiens) (UniProt P40261). Described as above. Conditions: MTase-Glo luminescence, SAH detection, recombinant enzyme; measured here: NNMT max response; stronger effect = lower value.
Assay [7] deals with Phenylethanolamine N-methyltransferase (Homo sapiens) (UniProt P11086). The description is as above. The settings on record: MTase-Glo luminescence, SAH detection, recombinant enzyme; measured here: PNMT max response; stronger effect = lower value.
The target of assay [8] is Rap guanine nucleotide exchange factor 3 (Homo sapiens) (UniProt O95398). Description: Confirmatory qHTS for antagonist of cAMP-regulated guanine nucleotide exchange factor 3 (EPAC1) (AID 1645880). Further: potency means the concentration at half of the fitted maximal effect; nearly all actives have a fitted effect of over 55% in size. Conditions: EPAC1 Rap1B-BODIPY-GDP exchange, fluorescence. The procedure, abridged:
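Nucleotide exchange uses 100 nM EPAC1, 250 nM RAP1B-BODIPY-GDP and 50 uM GDP, with compounds in a concentration-titration series. After 5 min at room temperature, fluorescence (480 nm ex/540 nm em) is read every 5 min for 30 min. Data are normalized to control ATA and DMSO.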

For assay [9] the target is unchanged. Description: Confirmatory qHTS for agonist of cAMP-regulated guanine nucleotide exchange factor 3 (EPAC1) (AID 1645881).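 Further: EPAC1 catalysed release of BODIPY-GDP from Rap1B seen as fluorescence loss; 100% = effect of cAMP agonist control; nearly all actives have a fitted effect of over 75% in size.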
The target in assay [10] is Rap guanine nucleotide exchange factor 4 (Homo sapiens) (UniProt Q8WZA2). Description: Confirmatory qHTS for agonist of cAMP-regulated guanine nucleotide exchange factor 4 (EPAC2) (AID 1645884).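 Further: nucleotide exchange releases bodipy-GDP from Rap1 and this lowers its fluorescence; on the % scale 0 is the no-effect control and ±100 the full control effect; nearly all actives have a fitted effect of over 65% in size.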
Assay [11] has the same target. The assay can be described thus: Confirmatory qHTS for antagonist of cAMP-regulated guanine nucleotide exchange factor 4 (EPAC2) (AID 1645885). Further: on the % scale 0 is the no-effect control and ±100 the full control effect; nearly all actives have a fitted effect of over 25% in size. Conditions: outcome: dose series up to 114 µM.
Assay [12] addresses Rap guanine nucleotide exchange factor 3 (Homo sapiens) (UniProt O95398). Description: Counterscreen qHTS for antagonist of cAMP-regulated guanine nucleotide exchange factor 3 (EPAC1) (AID 1645888).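 Further: fluorescence loss as bound BODIPY-GDP is released from Rap1B; % of control where 0% means no effect.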 The procedure, abridged: (§1)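 Rap1B-BODIPY-GDP 250 nM + GDP 50 uM; cpds 7-pt, final 9.74 nM–152 uM (activator mode) or from 7.32 nM upwards (inhibitor mode); RT; FI 480/540 nm at 5 and 30 min, then ± cAMP, reread.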
(In general: Counterscreens check selectivity or assay interference.)

Assay [13] shares this target. The assay can be described thus: Counterscreen qHTS for agonist of cAMP-regulated guanine nucleotide exchange factor 3 (EPAC1) (AID 1645889). Further: % of control where 0% means no effect; nearly all actives have a fitted effect of over 40% in size. In short, it runs like this:
as §1

The target in assay [14] is Cytochrome P450 2C9 (Homo sapiens) (UniProt P11712). The assay can be described thus: Cytochrome P450 family 2 subfamily C member 9 (CYP2C9) small molecule antagonists: luciferase biochemical (cell-free) qHTS assay (AID 1645842; active means well fitted curve in the direction sought with a large enough effect in the repeat runs; an effect the other way counts as inactive or inconclusive; further: potency means the concentration at half of the fitted maximal effect; nearly all actives have a fitted effect of over 55% in size). In short, it runs like this: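 Luminescence, after 20 min with luciferin detection reagent, reflected CYP2C9 turnover during a 1 h NADPH-driven reaction at 37C. Enzyme-substrate mix contained 0.4% bovine serum albumin and was preincubated with compound 10 min at room temperature.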

The structures appear in SMILES notation. Results filed as inconclusive are left out. Activity calls are given as the source filed them. Unless noted, the call rests on the fitted dose curve; in most records, active means well fitted curve in the direction sought with a large enough effect; inconclusive means small, poorly fitted or top-dose-only effect, or another doubt; inactive means no such curve, though single readings can be large; an effect the other way counts as inactive or inconclusive.

Rap guanine nucleotide exchange factor 3 (Homo sapiens), sequence (O95398 whole entry, looked up): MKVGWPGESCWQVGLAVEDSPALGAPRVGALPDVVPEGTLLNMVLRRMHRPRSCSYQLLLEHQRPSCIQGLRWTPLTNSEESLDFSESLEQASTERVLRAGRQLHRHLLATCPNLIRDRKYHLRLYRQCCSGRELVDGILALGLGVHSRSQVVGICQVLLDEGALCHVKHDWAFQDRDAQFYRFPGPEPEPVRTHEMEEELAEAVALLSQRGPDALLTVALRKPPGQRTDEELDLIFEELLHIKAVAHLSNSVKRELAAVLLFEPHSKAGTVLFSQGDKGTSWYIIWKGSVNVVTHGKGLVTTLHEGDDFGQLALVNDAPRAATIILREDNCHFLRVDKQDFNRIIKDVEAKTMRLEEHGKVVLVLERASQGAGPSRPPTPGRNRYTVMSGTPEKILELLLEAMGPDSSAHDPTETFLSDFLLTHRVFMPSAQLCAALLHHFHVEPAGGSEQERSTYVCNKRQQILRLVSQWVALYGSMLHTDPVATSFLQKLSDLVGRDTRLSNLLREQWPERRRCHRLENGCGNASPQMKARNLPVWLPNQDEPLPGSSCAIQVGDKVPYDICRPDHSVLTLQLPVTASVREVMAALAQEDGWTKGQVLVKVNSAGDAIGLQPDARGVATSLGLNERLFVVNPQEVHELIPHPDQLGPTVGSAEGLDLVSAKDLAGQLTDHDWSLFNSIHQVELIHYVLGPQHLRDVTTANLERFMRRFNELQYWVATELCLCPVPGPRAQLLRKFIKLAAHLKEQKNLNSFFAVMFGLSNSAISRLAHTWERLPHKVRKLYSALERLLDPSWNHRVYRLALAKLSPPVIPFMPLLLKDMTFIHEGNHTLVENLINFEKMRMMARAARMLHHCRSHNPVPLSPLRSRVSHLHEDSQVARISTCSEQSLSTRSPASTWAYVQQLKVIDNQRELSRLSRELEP
Rap guanine nucleotide exchange factor 4 (Homo sapiens), sequence (Q8WZA2 whole entry, looked up): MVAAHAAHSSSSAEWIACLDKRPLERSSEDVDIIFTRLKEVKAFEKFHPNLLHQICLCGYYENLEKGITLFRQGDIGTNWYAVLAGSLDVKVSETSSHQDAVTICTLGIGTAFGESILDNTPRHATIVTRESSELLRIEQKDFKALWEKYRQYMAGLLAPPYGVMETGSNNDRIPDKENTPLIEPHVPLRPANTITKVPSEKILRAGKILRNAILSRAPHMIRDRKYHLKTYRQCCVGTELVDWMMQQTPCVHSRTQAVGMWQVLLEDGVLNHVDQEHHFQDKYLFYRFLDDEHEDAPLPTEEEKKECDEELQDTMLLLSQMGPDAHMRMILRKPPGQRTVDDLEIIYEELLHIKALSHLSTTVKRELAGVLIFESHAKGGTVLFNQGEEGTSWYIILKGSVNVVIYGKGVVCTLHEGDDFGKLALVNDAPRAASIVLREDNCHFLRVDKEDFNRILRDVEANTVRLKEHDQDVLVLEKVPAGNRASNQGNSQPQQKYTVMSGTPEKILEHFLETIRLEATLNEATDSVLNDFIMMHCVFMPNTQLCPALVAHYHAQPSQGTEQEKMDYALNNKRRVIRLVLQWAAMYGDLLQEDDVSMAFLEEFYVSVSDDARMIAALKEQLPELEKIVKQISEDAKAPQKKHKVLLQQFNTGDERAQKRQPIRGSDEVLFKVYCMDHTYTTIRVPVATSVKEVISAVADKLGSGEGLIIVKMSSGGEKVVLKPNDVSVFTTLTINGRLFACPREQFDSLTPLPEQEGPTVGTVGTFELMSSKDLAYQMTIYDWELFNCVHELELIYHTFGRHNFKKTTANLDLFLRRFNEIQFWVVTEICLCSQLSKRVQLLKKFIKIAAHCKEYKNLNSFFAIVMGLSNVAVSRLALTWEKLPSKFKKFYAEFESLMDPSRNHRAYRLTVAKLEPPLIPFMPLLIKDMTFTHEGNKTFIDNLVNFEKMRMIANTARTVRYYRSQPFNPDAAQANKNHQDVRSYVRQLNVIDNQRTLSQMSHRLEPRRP
Phenylethanolamine N-methyltransferase (Homo sapiens), sequence (P11086 whole entry, looked up): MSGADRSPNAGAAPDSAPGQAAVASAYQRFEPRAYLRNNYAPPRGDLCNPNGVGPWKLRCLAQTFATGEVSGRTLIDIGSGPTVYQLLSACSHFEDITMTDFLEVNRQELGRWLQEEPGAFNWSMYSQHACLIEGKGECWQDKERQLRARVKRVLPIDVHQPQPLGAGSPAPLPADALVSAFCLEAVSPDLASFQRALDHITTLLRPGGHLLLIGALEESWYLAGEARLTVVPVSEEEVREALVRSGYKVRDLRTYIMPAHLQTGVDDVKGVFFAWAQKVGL
Catechol O-methyltransferase (Homo sapiens), sequence (P21964 whole entry, looked up): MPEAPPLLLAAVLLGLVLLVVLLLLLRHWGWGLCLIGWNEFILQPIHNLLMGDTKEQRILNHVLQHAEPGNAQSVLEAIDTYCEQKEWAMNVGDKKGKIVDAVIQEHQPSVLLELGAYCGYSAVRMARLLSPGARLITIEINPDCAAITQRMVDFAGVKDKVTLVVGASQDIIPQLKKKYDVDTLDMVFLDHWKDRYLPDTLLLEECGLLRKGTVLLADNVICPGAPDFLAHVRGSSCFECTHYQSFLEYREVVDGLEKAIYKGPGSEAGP
Nicotinamide N-methyltransferase (Homo sapiens), sequence (P40261 whole entry, looked up): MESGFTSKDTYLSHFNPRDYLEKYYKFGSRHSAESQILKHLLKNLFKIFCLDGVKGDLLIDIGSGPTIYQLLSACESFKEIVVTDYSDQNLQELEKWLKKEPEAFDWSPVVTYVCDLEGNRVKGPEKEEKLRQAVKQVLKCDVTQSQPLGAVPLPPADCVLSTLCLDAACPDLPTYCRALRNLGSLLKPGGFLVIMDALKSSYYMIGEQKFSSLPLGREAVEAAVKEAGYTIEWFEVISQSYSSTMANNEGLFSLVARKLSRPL
Calcium and integrin-binding protein 1 (Homo sapiens), sequence (Q99828 whole entry, looked up): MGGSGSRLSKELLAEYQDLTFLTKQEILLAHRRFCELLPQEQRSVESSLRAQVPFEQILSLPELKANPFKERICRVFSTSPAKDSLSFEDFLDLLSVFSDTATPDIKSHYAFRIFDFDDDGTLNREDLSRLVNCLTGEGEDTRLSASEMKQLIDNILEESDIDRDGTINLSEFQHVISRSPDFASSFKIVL
Cytochrome P450 2C9 (Homo sapiens), sequence (P11712 whole entry, looked up): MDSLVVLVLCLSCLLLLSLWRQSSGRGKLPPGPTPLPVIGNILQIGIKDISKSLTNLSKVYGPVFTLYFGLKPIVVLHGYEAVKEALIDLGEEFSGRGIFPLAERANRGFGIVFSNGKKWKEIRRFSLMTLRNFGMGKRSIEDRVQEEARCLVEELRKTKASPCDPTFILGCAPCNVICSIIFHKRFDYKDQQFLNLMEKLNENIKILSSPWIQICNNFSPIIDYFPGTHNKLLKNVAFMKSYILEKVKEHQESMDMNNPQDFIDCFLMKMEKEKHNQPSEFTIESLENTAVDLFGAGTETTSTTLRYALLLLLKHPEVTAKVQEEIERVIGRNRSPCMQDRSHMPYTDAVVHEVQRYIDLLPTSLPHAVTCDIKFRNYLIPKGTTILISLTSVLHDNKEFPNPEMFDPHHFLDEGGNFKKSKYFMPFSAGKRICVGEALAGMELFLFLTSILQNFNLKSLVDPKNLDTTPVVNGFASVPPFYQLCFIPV

Turning to `CC1(C)CC[C@]2(C(=O)O[C@@H]3O[C@H](CO)[C@@H](O)[C@H](O)[C@H]3O)CC[C@]3(C)C(=CCC4[C@@]5(C)C[C@@H](O)[C@H](O)[C@@](C)(CO)C5[C@H](O)C[C@]43C)C2[C@@H]1O` (stereo not given in full), the Potency result in assay [1], in [2] and in [3] was “inactive” throughout. Moreover, the activity is -79.3% in [4], 4% in [6] and 3.8% in [7]. Moreover, the activity change, negative = inhibition in assay [5] came to 0% [at 19.1 µM].

Turning to `Cc1ccc([C@@H]2CC=C(C(=O)O)[C@H](c3ccc(C(C)(C)C)cc3)N2S(=O)(=O)c2ccc(C)cc2)cc1`, the Potency in assay [8] was 50.1 µM (active). Further, the outcome in assay [9] and in [11] was “inactive” each time. The activation is 5.81% [at 17.1 µM] (inactive) in assay [10] and 14.8% [at 30.8 µM] (inactive) in [13]. Further, the activity change, negative = inhibition in assay [12] was -12.2% [at 30.8 µM] (inactive).

Take `CCOc1ccc(-c2cc(NC(=O)c3c(F)cccc3F)c(C(=O)O)s2)cc1`: in [8], the Potency is 9.53 µM (active). The outcome in [9], in assay [10], in [11], in [12] and in assay [13] was “inactive” each time.

With `O=C(O)c1cccc(CN2C(=O)/C(=C(\c3ccccc3)c3ccc(Cl)cc3)c3ccccc32)c1`, the Potency in assay [14] is 15.1 µM (active).

On to `CCc1nnc(NS(=O)(=O)c2ccc(NC(=S)NC(=O)/C=C/c3ccc(F)cc3)cc2)s1`, for which, in [8], the Potency is 37.9 µM (active). The outcome in assay [9], in assay [10], in assay [12] and in assay [13] was “inactive” each time.
